Holding throughout (assay): DAPPL (digital affinity profiling via proximity ligation, sequencing); 10 mM Tris-HCl pH 7.5, 50 mM NaCl, 1 mM DTT, 4% glycerol, room temperature, 30 min; GST-TFs on glutathione beads, 16-mer random dsDNA library, 0.1% formaldehyde crosslink after washing; high values mean tight binding
In experiment [1] the target is T1, FEV (Homo sapiens, UniProt Q99581 1-238).
T1 sequence: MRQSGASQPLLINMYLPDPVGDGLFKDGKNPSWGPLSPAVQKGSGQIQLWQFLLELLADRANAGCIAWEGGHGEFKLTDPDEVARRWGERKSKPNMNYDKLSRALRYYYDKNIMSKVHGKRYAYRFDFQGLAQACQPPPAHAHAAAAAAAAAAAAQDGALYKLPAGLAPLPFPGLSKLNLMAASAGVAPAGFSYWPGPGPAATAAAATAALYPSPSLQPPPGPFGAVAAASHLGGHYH
Particulars: protein: recombinant; tags: N-terminal GST; dsDNA, one strand shown. Summed up: (§1)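 Human transcription factors fused to GST were expressed in yeast, captured on glutathione beads, given DNA barcodes and pooled with a GST-only negative control. Pools were incubated with 200 nmole of a 16-mer random double-stranded DNA library in Tris/NaCl/DTT/glycerol buffer at room temperature for 30 min. They were then washed, crosslinked with 0.1% formaldehyde, proximity-ligated (BsaI/T4 ligase, 1 h, 37 °C), PCR-amplified and sequenced on an Illumina NextSeq500. Binding signal is each 6-mer's read frequency for a factor divided by its frequency for the GST control.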

Experiment [2] addresses ETV5 (Homo sapiens, UniProt P41161 1-510). Particulars: protein: recombinant; tags: N-terminal GST; dsDNA, one strand shown. Summed up:
as §1

The target of experiment [3] is HSF1 (Homo sapiens, UniProt Q00613 1-529). Conditions: protein: recombinant; tags: N-terminal GST; chain copies: 3; dsDNA, one strand shown. Summed up:
as §1

Experiment [4] deals with T2, SPIC (Homo sapiens, UniProt Q8N5J4 1-248).
T2 sequence: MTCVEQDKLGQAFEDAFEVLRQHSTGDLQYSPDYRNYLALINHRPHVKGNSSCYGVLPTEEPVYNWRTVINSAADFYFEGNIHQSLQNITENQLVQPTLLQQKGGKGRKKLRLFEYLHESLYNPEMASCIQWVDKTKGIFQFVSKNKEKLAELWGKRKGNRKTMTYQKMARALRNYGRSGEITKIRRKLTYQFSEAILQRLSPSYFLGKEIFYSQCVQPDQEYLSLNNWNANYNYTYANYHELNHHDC
Particulars: protein: recombinant; tags: N-terminal GST; dsDNA, one strand shown. The procedure, abridged: as §1

Experiment [5] deals with ELF4 (Homo sapiens, UniProt Q99607 1-663). Particulars: protein: recombinant; tags: N-terminal GST; dsDNA, one strand shown. Summed up: as §1
The target in experiment [6] is T3, ELK4 (Homo sapiens, UniProt P28324-2 1-405).
T3 sequence: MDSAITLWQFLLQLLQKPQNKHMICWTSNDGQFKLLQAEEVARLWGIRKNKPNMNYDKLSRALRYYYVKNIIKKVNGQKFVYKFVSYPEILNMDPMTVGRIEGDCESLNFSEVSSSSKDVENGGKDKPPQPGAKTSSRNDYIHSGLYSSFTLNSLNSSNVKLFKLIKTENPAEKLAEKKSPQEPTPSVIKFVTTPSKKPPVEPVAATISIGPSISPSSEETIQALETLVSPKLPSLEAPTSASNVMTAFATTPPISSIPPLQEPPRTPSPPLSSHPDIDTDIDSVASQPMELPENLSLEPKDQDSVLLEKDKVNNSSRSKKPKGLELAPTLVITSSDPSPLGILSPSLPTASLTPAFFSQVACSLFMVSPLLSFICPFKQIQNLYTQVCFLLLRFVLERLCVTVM
Conditions: protein: recombinant; tags: N-terminal GST; dsDNA, one strand shown. The procedure, abridged:
as §1

The target in experiment [7] is T4, ETV2 (Homo sapiens, UniProt O00321 1-342).
T4 sequence: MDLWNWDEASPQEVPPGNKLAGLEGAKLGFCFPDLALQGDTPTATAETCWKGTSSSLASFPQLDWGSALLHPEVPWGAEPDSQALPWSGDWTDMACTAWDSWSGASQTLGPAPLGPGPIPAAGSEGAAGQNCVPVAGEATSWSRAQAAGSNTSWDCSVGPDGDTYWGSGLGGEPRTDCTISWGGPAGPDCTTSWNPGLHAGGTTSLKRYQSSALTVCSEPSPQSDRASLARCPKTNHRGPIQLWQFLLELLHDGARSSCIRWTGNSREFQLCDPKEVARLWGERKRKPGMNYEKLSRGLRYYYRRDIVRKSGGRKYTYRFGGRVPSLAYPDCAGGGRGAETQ
Conditions: protein: recombinant; tags: N-terminal GST; dsDNA, one strand shown. Summed up:
as §1

In experiment [8] the target is T5, ELF3 (Homo sapiens, UniProt P78545 1-371).
T5 sequence: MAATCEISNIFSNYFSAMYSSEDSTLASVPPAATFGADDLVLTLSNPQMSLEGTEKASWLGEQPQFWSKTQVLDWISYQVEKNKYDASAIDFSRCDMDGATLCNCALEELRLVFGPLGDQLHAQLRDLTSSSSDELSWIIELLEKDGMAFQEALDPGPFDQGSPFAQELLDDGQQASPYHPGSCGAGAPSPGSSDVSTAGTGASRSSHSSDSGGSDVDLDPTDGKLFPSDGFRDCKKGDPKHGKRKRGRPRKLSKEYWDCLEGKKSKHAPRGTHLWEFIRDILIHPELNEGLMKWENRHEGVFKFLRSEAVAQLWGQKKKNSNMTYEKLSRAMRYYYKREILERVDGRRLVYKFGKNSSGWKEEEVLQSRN
Conditions: protein: recombinant; tags: N-terminal GST; dsDNA, one strand shown. The procedure, abridged: as §1

Experiment [9] addresses CRX (Homo sapiens, UniProt O43186 1-299). Particulars: protein: recombinant; tags: N-terminal GST; dsDNA, one strand shown. Summed up:
as §1

In experiment [10] the target is ETV1 (Homo sapiens, UniProt P50549 1-477). Particulars: protein: recombinant; tags: N-terminal GST; dsDNA, one strand shown. Summed up:
as §1

The target in experiment [11] is T6, ERF (Homo sapiens, UniProt P50548 1-548).
T6 sequence: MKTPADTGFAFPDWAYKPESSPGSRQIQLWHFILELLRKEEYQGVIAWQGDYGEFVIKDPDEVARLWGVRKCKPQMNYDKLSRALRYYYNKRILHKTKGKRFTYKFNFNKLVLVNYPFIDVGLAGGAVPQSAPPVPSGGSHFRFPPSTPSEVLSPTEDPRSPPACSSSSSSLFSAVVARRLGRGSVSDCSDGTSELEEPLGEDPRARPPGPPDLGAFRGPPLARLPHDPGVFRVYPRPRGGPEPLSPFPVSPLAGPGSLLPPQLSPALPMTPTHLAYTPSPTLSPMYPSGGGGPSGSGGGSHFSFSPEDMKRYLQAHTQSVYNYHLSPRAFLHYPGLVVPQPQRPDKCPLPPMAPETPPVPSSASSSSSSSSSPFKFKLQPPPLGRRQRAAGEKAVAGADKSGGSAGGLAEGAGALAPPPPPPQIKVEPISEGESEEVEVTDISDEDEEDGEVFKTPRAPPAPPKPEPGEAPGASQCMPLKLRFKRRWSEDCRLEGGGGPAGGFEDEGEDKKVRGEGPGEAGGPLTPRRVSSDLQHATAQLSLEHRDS
Particulars: protein: recombinant; tags: N-terminal GST; dsDNA, one strand shown. Summed up:
as §1

The target of experiment [12] is T7, ETV3L (Homo sapiens, UniProt Q6ZN32 1-361).
T7 sequence: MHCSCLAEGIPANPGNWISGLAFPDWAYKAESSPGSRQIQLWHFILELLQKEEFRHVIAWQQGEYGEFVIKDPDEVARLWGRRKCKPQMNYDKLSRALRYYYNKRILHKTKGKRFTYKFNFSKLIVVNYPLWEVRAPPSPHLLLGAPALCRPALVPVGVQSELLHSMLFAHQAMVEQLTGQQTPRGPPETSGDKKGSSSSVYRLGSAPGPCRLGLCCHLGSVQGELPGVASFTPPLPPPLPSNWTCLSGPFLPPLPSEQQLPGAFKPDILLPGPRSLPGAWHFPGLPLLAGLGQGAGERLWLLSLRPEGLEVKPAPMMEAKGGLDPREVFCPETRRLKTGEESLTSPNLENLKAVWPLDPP
Particulars: protein: recombinant; tags: N-terminal GST; dsDNA, one strand shown. The procedure, abridged: as §1

The target in experiment [13] is T8, ETS2 (Homo sapiens, UniProt P15036 1-469).
T8 sequence: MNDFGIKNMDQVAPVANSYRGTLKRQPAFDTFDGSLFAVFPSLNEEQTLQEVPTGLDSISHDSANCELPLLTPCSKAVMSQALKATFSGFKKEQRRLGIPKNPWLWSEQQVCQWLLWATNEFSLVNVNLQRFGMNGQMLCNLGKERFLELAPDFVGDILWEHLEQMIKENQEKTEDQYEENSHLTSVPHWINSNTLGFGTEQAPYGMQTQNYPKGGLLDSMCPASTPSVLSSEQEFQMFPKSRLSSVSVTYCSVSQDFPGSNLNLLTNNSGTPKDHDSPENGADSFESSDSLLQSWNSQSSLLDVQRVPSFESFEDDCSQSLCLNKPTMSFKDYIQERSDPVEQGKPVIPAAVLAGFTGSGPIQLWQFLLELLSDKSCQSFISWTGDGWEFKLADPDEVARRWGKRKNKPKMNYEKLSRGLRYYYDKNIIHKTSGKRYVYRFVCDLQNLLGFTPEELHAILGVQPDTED
Particulars: protein: recombinant; tags: N-terminal GST; dsDNA, one strand shown. The procedure, abridged: as §1

Experiment [14] addresses T9, SPDEF (Homo sapiens, UniProt O95238 1-335).
T9 sequence: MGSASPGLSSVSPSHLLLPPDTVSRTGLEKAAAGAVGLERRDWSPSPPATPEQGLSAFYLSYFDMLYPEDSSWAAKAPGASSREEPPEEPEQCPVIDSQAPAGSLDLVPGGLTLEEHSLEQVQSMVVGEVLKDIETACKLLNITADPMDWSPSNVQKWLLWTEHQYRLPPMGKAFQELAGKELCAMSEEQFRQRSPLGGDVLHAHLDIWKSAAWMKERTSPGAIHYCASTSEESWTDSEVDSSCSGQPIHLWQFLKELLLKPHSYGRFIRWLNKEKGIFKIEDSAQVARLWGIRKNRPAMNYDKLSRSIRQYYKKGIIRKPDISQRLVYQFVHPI
Particulars: protein: recombinant; tags: N-terminal GST; dsDNA, one strand shown. Summed up: as §1

The target in experiment [15] is T10, ETV7 (Homo sapiens, UniProt Q9Y603 1-341).
T10 sequence: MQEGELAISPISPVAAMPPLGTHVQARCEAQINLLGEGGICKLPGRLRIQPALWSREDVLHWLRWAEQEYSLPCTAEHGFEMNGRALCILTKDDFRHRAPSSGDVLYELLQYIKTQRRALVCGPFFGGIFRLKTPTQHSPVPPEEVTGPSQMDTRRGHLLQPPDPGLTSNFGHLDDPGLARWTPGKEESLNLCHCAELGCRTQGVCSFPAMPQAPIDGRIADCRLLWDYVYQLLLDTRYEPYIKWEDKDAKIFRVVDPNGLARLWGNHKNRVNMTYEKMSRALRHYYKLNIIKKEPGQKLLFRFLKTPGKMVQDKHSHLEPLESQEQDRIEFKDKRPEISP
Conditions: protein: recombinant; tags: N-terminal GST; dsDNA, one strand shown. The procedure, abridged:
as §1

For experiment [16], the target named is T11, ELF5 (Homo sapiens, UniProt Q9UKW6-2 1-255).
T11 sequence: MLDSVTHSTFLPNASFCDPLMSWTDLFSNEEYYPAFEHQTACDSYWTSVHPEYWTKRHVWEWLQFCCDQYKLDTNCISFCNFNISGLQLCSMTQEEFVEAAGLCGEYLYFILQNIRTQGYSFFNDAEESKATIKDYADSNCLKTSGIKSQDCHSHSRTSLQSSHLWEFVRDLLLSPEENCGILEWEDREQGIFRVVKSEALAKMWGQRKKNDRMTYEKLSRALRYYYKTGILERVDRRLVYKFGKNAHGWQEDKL
Particulars: protein: recombinant; tags: N-terminal GST; dsDNA, one strand shown. Summed up:
as §1

In experiment [17] the target is T12, ETV3 (Homo sapiens, UniProt P41162-2 1-143).
T12 sequence: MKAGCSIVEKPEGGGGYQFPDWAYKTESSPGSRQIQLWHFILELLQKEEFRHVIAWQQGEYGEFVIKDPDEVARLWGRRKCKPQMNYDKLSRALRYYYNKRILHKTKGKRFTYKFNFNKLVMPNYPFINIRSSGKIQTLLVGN
Particulars: protein: recombinant; tags: N-terminal GST; dsDNA, one strand shown. The procedure, abridged: as §1

Experiment [18] addresses ETV6 (Homo sapiens, UniProt P41212 1-452). Particulars: protein: recombinant; tags: N-terminal GST; dsDNA, one strand shown. Summed up: as §1

ETV6, sequence (P41212 whole entry): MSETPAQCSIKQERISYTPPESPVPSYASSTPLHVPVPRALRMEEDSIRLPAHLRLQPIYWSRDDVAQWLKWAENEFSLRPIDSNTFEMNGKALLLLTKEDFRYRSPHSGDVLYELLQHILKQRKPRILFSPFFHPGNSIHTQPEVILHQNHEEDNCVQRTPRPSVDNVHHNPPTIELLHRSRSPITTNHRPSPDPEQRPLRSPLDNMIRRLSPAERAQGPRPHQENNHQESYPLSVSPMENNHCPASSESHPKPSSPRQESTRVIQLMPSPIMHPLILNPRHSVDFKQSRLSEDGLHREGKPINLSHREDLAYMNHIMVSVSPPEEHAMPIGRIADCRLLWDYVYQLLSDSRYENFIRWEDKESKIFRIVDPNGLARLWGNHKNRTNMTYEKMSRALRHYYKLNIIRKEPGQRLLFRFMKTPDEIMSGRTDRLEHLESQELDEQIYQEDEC
ETV1, sequence (P50549 whole entry): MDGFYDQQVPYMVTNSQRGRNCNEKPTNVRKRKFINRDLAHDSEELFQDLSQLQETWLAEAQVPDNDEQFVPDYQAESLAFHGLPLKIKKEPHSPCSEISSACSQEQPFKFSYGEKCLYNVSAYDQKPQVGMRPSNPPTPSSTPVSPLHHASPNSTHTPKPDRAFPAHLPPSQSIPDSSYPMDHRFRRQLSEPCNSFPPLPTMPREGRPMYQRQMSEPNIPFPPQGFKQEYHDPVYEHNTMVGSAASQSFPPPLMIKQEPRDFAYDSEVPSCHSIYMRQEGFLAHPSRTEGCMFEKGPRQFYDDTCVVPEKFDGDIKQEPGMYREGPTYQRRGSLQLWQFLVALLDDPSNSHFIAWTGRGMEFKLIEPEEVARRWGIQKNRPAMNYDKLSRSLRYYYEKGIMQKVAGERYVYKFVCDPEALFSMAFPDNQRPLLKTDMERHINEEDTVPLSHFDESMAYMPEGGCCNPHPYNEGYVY
CRX, sequence (O43186 whole entry): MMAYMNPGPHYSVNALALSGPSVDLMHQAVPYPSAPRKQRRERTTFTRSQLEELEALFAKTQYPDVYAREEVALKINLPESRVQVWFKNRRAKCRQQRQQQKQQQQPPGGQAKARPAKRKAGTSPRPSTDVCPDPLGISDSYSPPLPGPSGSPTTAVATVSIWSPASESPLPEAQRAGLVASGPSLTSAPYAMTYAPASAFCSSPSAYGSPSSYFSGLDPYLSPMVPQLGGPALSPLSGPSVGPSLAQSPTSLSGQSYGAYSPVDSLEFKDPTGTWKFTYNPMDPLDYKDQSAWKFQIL
HSF1, sequence (Q00613 whole entry): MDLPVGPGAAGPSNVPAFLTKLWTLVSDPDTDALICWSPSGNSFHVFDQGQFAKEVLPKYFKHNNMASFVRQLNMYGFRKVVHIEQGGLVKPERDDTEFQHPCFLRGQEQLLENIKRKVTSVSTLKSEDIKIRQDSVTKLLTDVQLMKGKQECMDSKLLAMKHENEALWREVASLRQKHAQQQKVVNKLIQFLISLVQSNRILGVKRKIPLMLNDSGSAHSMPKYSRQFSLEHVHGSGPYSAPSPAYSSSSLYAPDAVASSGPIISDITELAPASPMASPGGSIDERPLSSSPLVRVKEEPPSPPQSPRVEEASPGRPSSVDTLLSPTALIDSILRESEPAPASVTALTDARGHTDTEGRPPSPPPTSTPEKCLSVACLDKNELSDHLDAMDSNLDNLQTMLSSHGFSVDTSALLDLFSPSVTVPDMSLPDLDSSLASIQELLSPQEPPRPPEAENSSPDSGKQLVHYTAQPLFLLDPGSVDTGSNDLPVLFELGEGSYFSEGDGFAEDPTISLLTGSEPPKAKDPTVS
ELF4, sequence (Q99607 whole entry): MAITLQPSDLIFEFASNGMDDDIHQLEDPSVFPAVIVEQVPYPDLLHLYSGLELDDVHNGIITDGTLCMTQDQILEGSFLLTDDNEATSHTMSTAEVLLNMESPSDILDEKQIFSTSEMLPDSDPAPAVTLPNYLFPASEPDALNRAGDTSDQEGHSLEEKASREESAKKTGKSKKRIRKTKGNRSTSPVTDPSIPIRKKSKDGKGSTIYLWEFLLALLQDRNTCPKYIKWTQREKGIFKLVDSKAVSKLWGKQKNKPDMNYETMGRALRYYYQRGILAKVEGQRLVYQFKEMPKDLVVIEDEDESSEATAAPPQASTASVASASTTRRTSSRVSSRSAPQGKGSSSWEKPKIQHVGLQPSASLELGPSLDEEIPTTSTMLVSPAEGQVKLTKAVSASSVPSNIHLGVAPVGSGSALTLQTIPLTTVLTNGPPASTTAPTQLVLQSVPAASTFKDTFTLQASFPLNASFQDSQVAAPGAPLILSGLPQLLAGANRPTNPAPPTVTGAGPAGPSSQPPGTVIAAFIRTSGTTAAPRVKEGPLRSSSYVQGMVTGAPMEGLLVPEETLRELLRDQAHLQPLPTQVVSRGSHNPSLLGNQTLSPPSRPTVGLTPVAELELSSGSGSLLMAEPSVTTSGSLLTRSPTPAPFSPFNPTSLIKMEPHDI
ETV5, sequence (P41161 whole entry): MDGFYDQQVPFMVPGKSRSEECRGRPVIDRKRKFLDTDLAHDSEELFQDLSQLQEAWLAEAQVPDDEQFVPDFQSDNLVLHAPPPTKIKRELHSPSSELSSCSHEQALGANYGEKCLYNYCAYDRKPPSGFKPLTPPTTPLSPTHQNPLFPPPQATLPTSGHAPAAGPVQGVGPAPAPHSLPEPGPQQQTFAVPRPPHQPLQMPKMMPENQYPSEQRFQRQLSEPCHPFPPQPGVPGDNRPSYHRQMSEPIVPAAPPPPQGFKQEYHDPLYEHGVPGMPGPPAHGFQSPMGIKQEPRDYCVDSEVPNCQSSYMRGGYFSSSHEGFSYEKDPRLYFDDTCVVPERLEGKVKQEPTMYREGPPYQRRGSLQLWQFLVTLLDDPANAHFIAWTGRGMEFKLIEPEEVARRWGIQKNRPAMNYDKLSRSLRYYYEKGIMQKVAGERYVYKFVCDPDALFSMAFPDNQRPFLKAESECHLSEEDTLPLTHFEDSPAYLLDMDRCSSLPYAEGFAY

Turning to TCCAAT, the binding signal in experiment [1] is 1.21 fold enrichment (6-mer frequency, TF over GST control); in [2] it was 1.17 fold enrichment (6-mer frequency, TF over GST control); in [3] it was 1.23 fold enrichment (6-mer frequency, TF over GST control); in experiment [4], 1.17 fold enrichment (6-mer frequency, TF over GST control); in [5] it was 1.21 fold enrichment (6-mer frequency, TF over GST control); in [6] it was 1.12 fold enrichment (6-mer frequency, TF over GST control). Further, the binding signal in [7] is 1.24 fold enrichment (6-mer frequency, TF over GST control); in experiment [8], 1.11 fold enrichment (6-mer frequency, TF over GST control); in experiment [9] it was 1.27 fold enrichment (6-mer frequency, TF over GST control); in [10], 1.17 fold enrichment (6-mer frequency, TF over GST control); in experiment [11], 1.13 fold enrichment (6-mer frequency, TF over GST control); in experiment [12], 1.22 fold enrichment (6-mer frequency, TF over GST control). For the same sequence, the binding signal in experiment [13] was 1.2 fold enrichment (6-mer frequency, TF over GST control); in [14], 1.2 fold enrichment (6-mer frequency, TF over GST control); in [15] it was 1.33 fold enrichment (6-mer frequency, TF over GST control); in experiment [16], 1.15 fold enrichment (6-mer frequency, TF over GST control); in experiment [17] it was 1.2 fold enrichment (6-mer frequency, TF over GST control); in [18] it was 1.22 fold enrichment (6-mer frequency, TF over GST control).

Source of the values: publication PMC7862700, “An all-to-all approach to the identification of sequence-specific readers for epigenetic DNA modifications on cytosine”.
